Among all 16,000 compounds or so, about 5,700 (36%) were called active. Roughly 24% stayed inconclusive and do not appear here. This is one part of the list. A number with no mark means an inactive call. Calls follow the shape of the dose curve; as a rule, active = well fitted curve in the direction sought with a large enough effect; inconclusive = small, poorly fitted or top-dose-only effect, or effect the other way; inactive = no such curve, though single readings can be large or run the other way.

What is called AC50 is the midpoint of the concentration-response curve, whichever way the signal moves.
% is scaled to controls: 0 for no effect and ±100 for the full control effect.

The target of this test is Cytochrome P450 1A2 (Homo sapiens) (UniProt P05177). Description: Cytochrome panel assay with activity outcomes. Conditions: recombinant CYP, pro-luciferin dealkylation, luminescence, p450-cyp1a2; series mostly up to 57.1 µM; activity, negative = inhibition: at the top concentration.
Cytochrome P450 1A2 (Homo sapiens), sequence (P05177 whole entry, looked up): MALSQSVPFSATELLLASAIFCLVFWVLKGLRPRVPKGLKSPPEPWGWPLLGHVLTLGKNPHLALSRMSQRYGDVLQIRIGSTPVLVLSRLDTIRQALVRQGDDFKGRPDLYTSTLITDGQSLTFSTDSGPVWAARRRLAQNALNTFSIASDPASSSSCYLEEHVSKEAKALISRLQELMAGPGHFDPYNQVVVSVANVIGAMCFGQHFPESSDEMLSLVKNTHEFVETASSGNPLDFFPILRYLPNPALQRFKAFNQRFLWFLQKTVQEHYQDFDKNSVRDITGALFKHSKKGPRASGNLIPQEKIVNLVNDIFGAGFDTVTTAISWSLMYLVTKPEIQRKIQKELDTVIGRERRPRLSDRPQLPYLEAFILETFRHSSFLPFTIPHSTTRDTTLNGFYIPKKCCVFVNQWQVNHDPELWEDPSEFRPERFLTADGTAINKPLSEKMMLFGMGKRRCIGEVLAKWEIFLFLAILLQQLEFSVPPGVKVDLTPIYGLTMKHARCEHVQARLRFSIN
In the case of `Cn1cccc1C(=O)N1CCC2(CC1)CCN(c1ncccn1)CC2`, the “activity, negative = inhibition” value was 1.14%.
Turning to `C[N+]1(C)CCc2cc3c(cc2[C@@H]1[C@@H]1C(=O)Oc2c1ccc1c2OCO1)OCO3`, the half-maximal activity concentration (AC50) was 1.26 µM (active).
With `O=C(CCCCCn1c(=S)[nH]c2cc3c(cc2c1=O)OCO3)N1CCN(C2CCCCC2)CC1`, the “activity, negative = inhibition” value is -22.2%.
Take `N#Cc1cccc(-c2ccc3ncnc(NCc4ccccc4)c3c2)c1`: the concentration at half-maximal activity (AC50) was 0.1 µM (active).
The same measure, in the same setting: as for `CN(C)C(=O)c1ccc(-c2nccc(-n3ccnc3)n2)cc1`, the figure is 15.8 µM (active); as for `CN1CCN(c2cc(-c3ccccc3C(F)(F)F)ncn2)CC1`, 12.6 µM (active); as for `O=C(Nc1ccccc1C(=O)Nc1ccc2c(c1)OCO2)c1ccco1`, 8.91 µM (active).
Take `O=c1c(-c2ccc(F)cc2)nc2cnc(N3CCNCC3)nc2n1C1CC1`: the AC50 was 2.51 µM (active).
Still for that read-out and setting: then `O=c1c(-c2cc(F)cc(F)c2)nc2cnc(N3CCNCC3)nc2n1C1CC1`, with 3.16 µM (active); and `COc1ccc(-c2nc3cnc(N4CCNCC4)nc3n(C3CC3)c2=O)cc1`, with 6.31 µM (active).
For the compound `O=C(OCc1nc2ccccc2s1)c1ccc(Br)s1`, the concentration at half-maximal activity (AC50) was 3.16 µM (active).
The same measure, in the same setting: as for `COc1ccc(Oc2ncc3nc(C)c(=O)n(-c4ccc(OC)cc4)c3n2)cc1`, the figure is 15.8 µM (active); as for `C/C(=C\c1ccco1)C1C(C#N)=C(N)Oc2n[nH]c(-c3ccccc3)c21` (configuration not stated), 0.2 µM (active).
Turning to `COc1cccc(-c2cncnc2NCc2ccccc2)c1`, the AC50 was 5.01 µM (active).
Take `C/C(=N\NC(=O)Cc1ccc(Cl)cc1)c1ccccn1`: the AC50 is 4.47 µM (active).
With `Cc1ccc(/C=C/C2=Cc3c(sc(NC(=O)CSc4n[nH]c(N)n4)c3C#N)C(C)(C)C2)o1`, the “activity, negative = inhibition” value is -29.2%.
Still for that read-out and setting: as for `COC(=O)C/C=C\[C@@H](C)[C@@H]1C=C[C@H](OC(C)=O)[C@H](COC(C)=O)O1`, the figure is -1.57% [at 11.4 µM].
Still for that read-out and setting: then `CC(C)[C@H](NC(=O)OC(C)(C)C)[C@@H](O)CC(=O)C(C)(C)C`, with 0.674% [at 11.4 µM].
Turning to `CCCCOc1ccc(/C=C/C(=O)NCCc2nc3ccccc3[nH]2)cc1`, the “activity, negative = inhibition” value is -24.1%.
On the same count and under the same terms, as for `Cc1c(NC(=O)Nc2c(Cl)cccc2Cl)c(=O)n(-c2ccccc2)n1C`, the figure is -6.85% [at 11.4 µM].
In the case of `O=C(Cn1cc(C(=O)c2ccco2)c2ccccc21)NCc1ccco1`, the concentration at half-maximal activity (AC50) was 11.2 µM (active).
In the case of `N#C/C(=C\NC(=S)c1ccncc1)c1nc2ccccc2s1`, the AC50 is 3.16 µM (active).
For the compound `Cc1c(N2C(=O)CS/C2=N\N=C\c2ccc(Cl)cc2)c(=O)n(-c2ccccc2)n1C`, the “activity, negative = inhibition” value is -14.7%.
Take `CC(C)C(NC(=O)C1CCCCC1)C(=O)NC1CCN(Cc2ccccc2)CC1` (configuration not stated): the “activity, negative = inhibition” value is -3.86%.
On to `Cn1c(CCNC(=O)c2ccccc2Cl)n[nH]c1=S`, for which the “activity, negative = inhibition” value was -6.55%.
Turning to `Cc1ccc(NC(=O)C(=O)NCc2ccc(/C=C(/C#N)C(=O)NCc3cccnc3)o2)cc1`, the “activity, negative = inhibition” value was -13.3%.
Still for that read-out and setting: as for `O=C(O)CC12C[C@H]3C[C@@H](CC(O)(C3)C1)C2`, the figure is -11.2% [at 11.4 µM]; as for `Cc1ncc([N+](=O)[O-])n1CC(=O)NCc1ccccc1`, -24%.
For the compound `CCC[C@@H]1C[C@@]1(CCC)C(NC(=O)c1ccccc1)c1cccc(Cl)c1` (some centres not stated), the “activity, negative = inhibition” value is -9.7%.
Same read-out and setting: as for `O=C(O)/C=C\c1c2ccc(=O)c(O)c-2oc2c(O)c(O)ccc12`, the figure is -19.8% [at 2.29 µM]; as for `C=CC[C@@H]1C=C[C@H](O/N=C(\C)CCN2CCCCc3nc(C)c(C)cc32)[C@H](CO)O1`, -6.73% [at 11.4 µM].
Consider `COc1ccccc1OCCn1cc(C(=O)c2ccco2)c2ccccc21`, for which the AC50 is 2.51 µM (active).
In the case of `Cc1ccc(Cl)cc1N1CCN(S(=O)(=O)c2ccc3c(c2)OCCO3)CC1`, the “activity, negative = inhibition” value is -22.6%.
On the same count and under the same terms, as for `C[n+]1ccccc1/C=N\O`, the figure is -6.64% [at 25.6 µM].
In the case of `CCC(C)Nc1nc(OCC(F)(F)F)nc(OCC(F)(F)F)n1` (configuration not stated), the AC50 was 10 µM (active).
On to `CCOc1cc(/C=N/n2cnnc2)c(Br)cc1O`, for which the AC50 was 10 µM (active).
Still for that read-out and setting: then `Cc1cc(N)n(-c2ccc3ccccc3c2)n1`, with 2 µM (active); and `O=C(C[C@@H](c1ccccc1)N1CCCCC1)c1ccccc1`, with 1.26 µM (active).
As to `O=C(Cn1cnc([N+](=O)[O-])c1)NCc1ccc(F)cc1`, the “activity, negative = inhibition” value was 2.97%.
With `Cc1cc(SC(C)C(=O)Nc2c(C)n(C)n(-c3ccccc3)c2=O)nc2ccccc12` (configuration not stated), the AC50 was 1 µM (active).
In the case of `CCOC(=O)C[C@@H](C(=O)OCC)[C@@H]1CCCCC1=O`, the activity, negative = inhibition was -6.2% [at 11.4 µM].
The same measure, in the same setting: then `COc1ccc(NC(=O)N2CCCC3(CCN(C(=O)c4cc(C(F)(F)F)cc(C(F)(F)F)c4)CC3)C2)cc1`, with -13.1%; and `CCC(C)(NC(=O)c1ccccn1)C(=O)NC1CCCCC1` (configuration not stated), with -23.3%.
Consider `COc1c2occc2c(OC)c2c(=O)cc(C)oc12`, for which the concentration at half-maximal activity (AC50) was 0.02 µM (active).
As to `CO[C@H]1COC(=O)C/C=C\[C@H](C)COC(=O)[C@@H](OCc2ccccc2)/C=C\[C@@H]1C`, the activity, negative = inhibition is -6.26% [at 11.4 µM].
Regarding `CCCCn1c(SCC(N)=O)nc2ccc(N3CCOCC3)cc2c1=O`, the concentration at half-maximal activity (AC50) is 4.47 µM (active).
On the same count and under the same terms, as for `O=C(NCCc1ccccc1)C(=O)NN=C1CCCC1`, the figure is 12.6 µM (active).
As to `N#C/C(=C\c1ccc(Oc2ccc(C(F)(F)F)cc2[N+](=O)[O-])cc1)c1nc2ccccc2[nH]1`, the “activity, negative = inhibition” value was -26.8%.
Same read-out and setting: then `CCc1ccc(N(C(=O)c2csnn2)C(C(=O)NCc2ccccc2)c2ccco2)cc1` (configuration not stated), with -15.1%; and `C=CCC(C)(NCc1ccccc1)c1ccco1` (configuration not stated), with -27.6%; and `CCOc1ccc(/C=C/C2=Cc3c(sc(NC(=O)CSc4n[nH]c(N)n4)c3C#N)C(C)(C)C2)cc1`, with -14.8%.
Consider `Cc1ccccc1NC1=C(C(=O)c2ccccc2)N(C)S(=O)(=O)c2ccccc21`, for which the AC50 entry is “inactive”.
Still for that read-out and setting: as for `C=CCNc1oc(/C=C/c2ccccc2)nc1C#N`, the figure is 3.55 µM (active).
For the compound `C[C@]12CC[C@H]3c4ccc(O)cc4CC[C@@H]3[C@H]1CC[C@@H]2OC(=O)CCC1CCCC1`, the “activity, negative = inhibition” value was -12.2% [at 11.4 µM].
`CCOC(=O)C(=Cc1ccc(-c2ccsc2C(=O)OC)o1)C(=O)OCC`: the AC50 was 14.1 µM (active).
`O=C1[C@@H]2[C@H]3[C@H](O)[C@H](O)C/C(=N/OC[C@@H](O)COCc4ccco4)[C@@H]3CC[C@H]2C(=O)N1c1ccc(F)cc1F`: the activity, negative = inhibition was -10.4% [at 11.4 µM].
On the same count and under the same terms, then `CCN1C(=O)[C@@H]2[C@H]3C(=CC[C@H]2C1=O)C(=O)[C@H]1OC1[C@H]3O` (some centres not stated), with -3.23% [at 11.4 µM].

(Values after PubChem BioAssay AID1851 (National Center for Advancing Translational Sciences (NCATS), 2009).)
